Test results from PubChem BioAssay AID624304 (Sanford-Burnham Center for Chemical Genomics, 2012).
Screen size: about 360,000 compounds; about 1,800 (0.5%) were called active. Only a selection was taken, and actives are over-represented in it overall. Values without a mark were called inactive.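 Rule for the calls: active = interference check ratio from 0.5 to 1.5 plus GFP to RFP signal ratio inhibition reaching or exceeding a fixed threshold (cut at about 30% in these data, passing the limit was not always enough); inactive = the rest.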

Assay: suppressors of acrylamide-induced Pgst-4::GFP reporter in worms, primary screen, SKN-1 inhibitor project, whole organism, uHTS, GFP/RFP fluorescence ratio, strain VP596 (AID 624304)
Conditions: C. elegans VP596 Pgst-4::GFP/RFP ratio, 24 h, at 21.8 µM, hits give high values

SMILES	inhibition
COc1ccc(C(C#N)(CC(=O)O)c2cnccn2)cc1OC (stereo not given)	7.82%
COC[C@@H]1NS(=O)(=O)c2ccc(Br)cc2O[C@H]1c1ccccc1	14.6%
CCCCCCCCCCCCN1C(=O)CSC1c1cccnc1 (stereo not given)	-6.65%
Cc1nc2nc(C)c(CCC(=O)N3CCN(c4ccccc4)CC3)c(C)n2n1	35.7% (active)
O=C(/C=C/c1ccco1)NC(=S)N1CCCCC1	11.9%
CCC(C)NC(=O)c1cc(Cl)ccc1OC (stereo not given)	3.09%
O=C(OCC(=O)N1CCOCC1)c1ccc2ccccc2c1	-11.5%
C=CCC[C@H](Cc1ccc(F)cc1)C(=O)OC[C@@H](Cc1c[nH]c2ccccc12)NC(=O)[C@H](CC=C)CC(=O)N[C@H](CO)Cc1ccccc1	1.71%
Cc1cc(C(C)(C)C)oc1C(=O)N(CC(=O)NC1CCCC1)Cc1ccc(Cl)cc1	6.57%
O=C(NCCc1nnc2ccc(SCC(=O)N3CCOCC3)nn12)c1ccccc1	9.19%
CC(=O)c1ccc(N2CCN(C(=O)c3ccc(Cl)c(S(=O)(=O)NC4CC4)c3)CC2)c(F)c1	14.2%
COCCn1c(=NC(=O)c2ccccc2[N+](=O)[O-])sc2cc(S(C)(=O)=O)ccc21	0.193%
CC(c1cccnc1)N(CCN(C)C)C(=O)Nc1ccc(Cl)c(Cl)c1 (stereo not given)	0.83%
O=C(CSc1cccc[n+]1[O-])c1ccc(-c2ccccc2)cc1	-20.6%
CC(Oc1ccc(Cl)cc1Cl)C(=O)/C=C/N(C)C (stereo not given)	-7.74%
O=C(N/N=C\c1cccc(Br)c1)c1ccccc1-n1cccc1	49.3% (active)
Cc1onc(-c2ccccc2Cl)c1C(=O)N(Cc1ccc(N(C)C)cc1)C(C)C	-21.5%
Oc1cccc2cc(-c3ccncc3)cnc12	-1.84%
CC(C)Nc1ccc(-n2nc3ccccc3[n+]2[O-])cc1	8.98%
CC/C(=C\c1ccc(Cl)cc1)c1ccncc1	57.3% (active)
Cc1cc(Br)cn2c(Cc3ccccc3C(F)(F)F)c(-c3ccc(Cl)cc3)nc12	12.9%
O=C(O)c1cccc(S(=O)(=O)N2CC=C(c3ccccc3)CC2)c1	-4.6%
CC(=O)Nc1ccc(NC(=O)CCN2C(=O)C3CC=CCC3C2=O)cc1 (stereo not given)	-12.5%
O=C(CCCNS(=O)(=O)c1cccc2nsnc12)NCCN1CCN(c2ccccc2F)CC1	-3.19%

SMILES	inhibition
CCC(=O)N1CCc2cc(S(=O)(=O)CCC(=O)N3CCN(c4ccccc4F)CC3)ccc21	20.2%
O=C(O)CCCN1C(=O)c2ccccc2Sc2ncccc21	45.5% (active)
O=C(NCCc1cccc(F)c1)C1CCCN(c2nc3ccccc3s2)C1 (stereo not given)	10.3%
CCc1ccc(-c2nc(SCC(=O)NC3CCCC3)n[nH]2)cc1	3.3%
O=Cc1c(NCCCN2CCCC2=O)c2ccccc2[nH]c1=O	19.6%
CC1Cc2ccccc2N1S(=O)(=O)c1cccc(C(=O)OCC(=O)N2CCOCC2)c1 (stereo not given)	17.4%
CCc1ccc(OCC(=O)OCC(=O)c2c(N)n(C)c(=O)n(C)c2=O)cc1	-10%
CCCc1cc(C(=O)Nc2ccc(Cl)cn2)cs1	35% (active)
CC(Sc1nncn1C)C(=O)NCCC1=CCCCC1 (stereo not given)	-8.96%
CC1CCN(c2ccc([N+](=O)[O-])c(SCCO)c2)CC1	13.8%
Cn1nnnc1SCC(=O)Nc1cccc(S(=O)(=O)N2CCCCC2)c1	6.32%
S=c1[nH]ccn1-c1ccc(Cl)cc1	1.55%
Cc1cccc2cc(C#N)c(N3CCCC3)nc12	32.6% (active)
CC(Cc1cccs1)N(Cc1ccc(Cl)cc1)C(=O)c1ccncc1 (stereo not given)	8.76%
CCC(Oc1ccccc1)C(=O)OCC(=O)Nc1c(C)nn(-c2ccccc2)c1C (stereo not given)	15.9%
CCOC(=O)c1ccc(NC(=O)c2nc[nH]c2C(=O)N[C@@H](CCCCNC(=O)OC(C)(C)C)C(=O)OC(C)(C)C)cc1	-1.6%
CC1=NN(C(=O)CCc2ccccc2O)C(O)(C(F)(F)F)C1 (stereo not given)	0.219%
CCOc1ccccc1NC(=O)c1cc(S(=O)(=O)N2CCC3(CC2)OCCO3)ccc1F	3.17%
CCCC1C(=O)N2C(N(C)C)=Nc3ccc(C)cc3N2C1=O (stereo not given)	11.9%
CC(CCc1ccccc1)NC(=O)COC(=O)c1ccc(F)cc1 (stereo not given)	3.96%
N#CC(=C1CCCC1)c1nc(-c2ccc(Cl)cc2)cs1	-17.2%
CNc1cc(-c2c(OC)cccc2OC)ncn1	4.47%
O=C1CCC([N+](=O)[O-])C(c2ccccc2Br)N1 (stereo not given)	9.01%
Cc1c(C2=CCN(S(=O)(=O)c3ccc(Cl)cc3)CC2)c2ccccc2n1C	40.5% (active)

SMILES	inhibition
Cc1cccc(NC(=O)NC2(C)CCS(=O)(=O)C2)c1 (stereo not given)	-6.44%
COCCNC(=O)c1ccc(N2CCC3(CC2)OCCO3)c([N+](=O)[O-])c1	-6.38%
CC(C)C[C@@H](COc1ccccc1)N1CCN(CC(C)C)CCC1=O	12.3%
COc1cccc(NC(=O)C2C(c3ccccc3)C2(Cl)Cl)c1 (stereo not given)	-10.4%
Cc1nn(CC#N)c(=O)n1N(C)c1ncc(C(F)(F)F)cc1Cl	-3.68%
CC(=O)Nc1ccc(NC(=O)CSc2nnc(COc3ccccc3C)n2CC2CCCO2)cc1 (stereo not given)	-7.59%
CCCc1ccc(S(=O)(=O)N2CCN(C(=O)c3cc(C)on3)CC2)cc1	12.9%
COc1ccc(CCC(=O)OCC(=O)Nc2ccc(C)c(S(=O)(=O)N(C)C)c2)cc1	-9.73%
CC(C)CN1CC(C)C(=O)N(c2ccccc2)C1=S (stereo not given)	6.3%
N=c1c2c(-c3ccccc3)c(-c3ccccc3)n(Cc3ccccc3)c2ncn1CCCO	36.6% (active)
CCCCNC(=O)c1onc(CSc2cccc(OC)c2)c1C(=O)O	-12.1%
Cn1c(=NC(=O)C2CC2)sc2cc(F)cc(F)c21	38% (active)
CCCCN1C[C@H](c2ccc(Br)cc2)[C@@H](CC(=O)Nc2ccc(Br)cc2)C1=O	46.8% (active)
Cc1nc2c(-c3ccc(F)cc3)c(C)nn2c(C)c1CCC(=O)N1CCN(c2ccccn2)CC1	-5.8%
FC(F)(F)c1ccnc(Oc2ccc(C3=NCCS3)cc2)c1	44.7% (active)
CC1CCCC(C)N1C(=O)CSc1nnnn1C1CCCC1 (stereo not given)	-2.05%
CC(C)(C)C(=O)CSc1nc2ccccc2o1	-6.68%
Fc1ccc(COc2ccc(-c3nnco3)cc2)cc1	77.7% (active)
CCOC(=O)C1=NNC2(c3ccc(Cl)cc3)C(=O)N(c3cc(C)cc(C)c3)C(=O)C12 (stereo not given)	14.5%
O=C(CSc1ccccc1)Nc1cccc(S(=O)(=O)N2CCCCC2)c1	12.9%
COc1ccccc1C1=CC(=O)C[C@H](c2ccc(F)cc2)C1	8.41%
O=C(/C=C/c1ccco1)Nc1ccc(Oc2ccccc2)cc1	48.8% (active)
Cc1cccc(N2CCN(C(=O)c3cccc(S(=O)(=O)N4CCc5ccccc5C4)c3)CC2C)c1 (stereo not given)	-16.8%
Cc1cccc(NS(=O)(=O)c2ccc(C(=O)NCC(C)(C)N3CCOCC3)cc2)c1C	-5.62%

SMILES	inhibition
Cc1cccc(C(=O)N[C@H](C(=O)NCc2cccs2)C(C)C)c1	1.58%
OCC(CO)(CO)NCc1ccc(-c2ccccc2)cc1	5.37%
Cc1ccc2c(=O)oc(N(C)C)nc2c1	8.34%
Cn1c(SCC(=O)N2CCOCC2)nnc1-c1ccc2ncccc2c1	3.82%
Cc1cc(NC(=O)CCN2CCN(Cc3ccccc3)CC2)ccc1Br	1.51%
COc1ccc(N2CCN(C(=O)C3CCN(S(=O)(=O)c4ccc(C)cc4)CC3)CC2)cc1	5.77%
CCN1C(=O)[C@@H]2[C@@H]3CN(S(=O)(=O)c4ccccc4C)[C@@H](c4ccc(Cl)cc4)[C@@H]3C(=O)C[C@@H]2C1=O	2.39%
Cc1ccnc(SCCn2c(Br)nc3c2c(=O)[nH]c(=O)n3C)n1	-9.02%
Nc1nonc1-c1noc(-c2ccc(Br)o2)n1	34.9%
COc1ccc(C2C3=C(OC(C)=O)c4ccccc4C3=Nc3c2c(=O)n(C)c(=O)n3C)cc1 (stereo not given)	2.4%
CCN(CC)c1ccc2oc(=O)c(C)nc2c1	40.8% (active)
COc1cccc(NC(=O)C2CCCN(c3ncnc4c3nc3n4CCCCC3)C2)c1 (stereo not given)	35.4% (active)
CC1CN/C(=C\C(=O)c2ccc(Br)cc2)C(=O)N1 (stereo not given)	15.8%
COC(=O)CNC(c1ccccc1Cl)c1cc(Br)ccc1NC(=O)CCN1CCOCC1 (stereo not given)	35.2% (active)
O=C(NC1CCCC1)C1CC(=O)N(c2ccc(F)cc2)C1 (stereo not given)	0.701%
Fc1cccc(Cl)c1COc1ccc(-c2nnco2)cc1	23.1%
Cc1oc(-c2ccccc2F)nc1CS(=O)CC(=O)NCCN1CCCCC1C (stereo not given)	5.11%
Cc1c(C(=O)NCCN2C(=O)S/C(=C\c3cccs3)C2=O)cccc1[N+](=O)[O-]	9.81%
C[C@H]1NS(=O)(=O)c2cc(Cl)ccc2O[C@@H]1c1ccccc1	12.8%
CCC(C)(C)c1ccc(OCC(=O)N(C)C)c(C(C)(C)CC)c1	2.98%
COc1ccccc1N(C)S(=O)(=O)c1ccc(Cl)c(C(=O)Nc2ccncc2)c1	23.4%
Cn1cc(S(=O)(=O)N2CCN(c3ccc(F)cc3)CC2)c(=O)n(C)c1=O	1.81%
CC1Cc2ccccc2N1C(=O)CSc1nnc(C2CC2)n1C (stereo not given)	8.36%
